# According to paper PMC7862700, “An all-to-all approach to the identification of sequence-specific readers for epigenetic DNA modifications on cytosine”:
# Columns and labels:
# Assay in all cases: DAPPL (digital affinity profiling via proximity ligation, sequencing); 10 mM Tris-HCl pH 7.5, 50 mM NaCl, 1 mM DTT, 4% glycerol, room temperature, 30 min; GST-TFs on glutathione beads, 16-mer random dsDNA library, 0.1% formaldehyde crosslink after washing; high values mean tight binding
# FLI1 = molecular target: T1, FLI1 (Homo sapiens, UniProt Q01543 1-452); conditions: protein: recombinant; tags: N-terminal GST; dsDNA, one strand shown
# T1 sequence: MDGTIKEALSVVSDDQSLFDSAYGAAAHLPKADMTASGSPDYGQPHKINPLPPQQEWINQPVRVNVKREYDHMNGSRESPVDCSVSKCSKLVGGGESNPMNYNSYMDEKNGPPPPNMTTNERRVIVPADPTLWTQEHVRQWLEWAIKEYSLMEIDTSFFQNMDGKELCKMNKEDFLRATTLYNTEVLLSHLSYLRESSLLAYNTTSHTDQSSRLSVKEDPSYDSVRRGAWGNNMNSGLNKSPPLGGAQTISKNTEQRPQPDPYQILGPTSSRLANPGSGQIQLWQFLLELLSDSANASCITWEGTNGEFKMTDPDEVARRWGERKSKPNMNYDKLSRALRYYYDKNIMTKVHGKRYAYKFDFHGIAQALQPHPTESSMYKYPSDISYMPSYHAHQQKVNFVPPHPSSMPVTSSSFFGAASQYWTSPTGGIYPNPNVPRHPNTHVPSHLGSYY
# Summary of the method: (§1)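 Binding signal is defined as a hexamer's read frequency for one factor over its frequency for the tag-only sample. To obtain reads, GST-fused human transcription factors were expressed in yeast, captured on glutathione beads, barcoded with DNA and pooled with that sample. Pools met 200 nmole of a 16-mer random double-stranded DNA library in Tris/NaCl/DTT/glycerol buffer for 30 min at room temperature before washing, 0.1% formaldehyde crosslinking, proximity ligation (BsaI/T4 ligase, 1 h, 37 °C), PCR and Illumina NextSeq500 sequencing.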
# ELK1 = molecular target: T2, ELK1 (Homo sapiens, UniProt P19419 1-428); conditions: protein: recombinant; tags: N-terminal GST; dsDNA, one strand shown
# T2 sequence: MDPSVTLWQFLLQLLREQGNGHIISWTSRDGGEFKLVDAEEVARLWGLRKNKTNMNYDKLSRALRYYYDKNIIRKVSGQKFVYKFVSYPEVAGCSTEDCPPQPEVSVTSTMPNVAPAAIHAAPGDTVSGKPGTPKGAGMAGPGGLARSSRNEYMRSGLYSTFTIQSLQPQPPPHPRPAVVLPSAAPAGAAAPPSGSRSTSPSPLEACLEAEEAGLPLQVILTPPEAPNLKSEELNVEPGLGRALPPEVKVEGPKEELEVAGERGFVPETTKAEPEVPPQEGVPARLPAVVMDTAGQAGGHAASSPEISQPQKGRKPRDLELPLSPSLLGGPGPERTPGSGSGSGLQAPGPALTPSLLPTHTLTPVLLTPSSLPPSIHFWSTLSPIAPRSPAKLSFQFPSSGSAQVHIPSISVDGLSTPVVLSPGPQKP
# Summary of the method: as §1
# GABPA = molecular target: T3, GABPA (Homo sapiens, UniProt Q06546 1-454); conditions: protein: recombinant; tags: N-terminal GST; dsDNA, one strand shown
# T3 sequence: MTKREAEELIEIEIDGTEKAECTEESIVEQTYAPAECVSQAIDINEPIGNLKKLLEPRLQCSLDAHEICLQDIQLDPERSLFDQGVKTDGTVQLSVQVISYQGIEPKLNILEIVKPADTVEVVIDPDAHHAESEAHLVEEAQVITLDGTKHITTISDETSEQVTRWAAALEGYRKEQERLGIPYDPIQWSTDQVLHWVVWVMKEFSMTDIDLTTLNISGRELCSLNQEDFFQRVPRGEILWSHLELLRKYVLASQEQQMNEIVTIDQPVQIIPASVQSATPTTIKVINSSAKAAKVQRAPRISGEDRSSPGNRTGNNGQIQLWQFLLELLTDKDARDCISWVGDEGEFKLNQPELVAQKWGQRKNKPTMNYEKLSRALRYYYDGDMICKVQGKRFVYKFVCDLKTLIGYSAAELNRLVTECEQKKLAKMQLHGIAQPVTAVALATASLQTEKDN
# Summary of the method: as §1
# ERG = molecular target: T4, ERG (Homo sapiens, UniProt P11308 1-479); conditions: protein: recombinant; tags: N-terminal GST; dsDNA, one strand shown
# T4 sequence: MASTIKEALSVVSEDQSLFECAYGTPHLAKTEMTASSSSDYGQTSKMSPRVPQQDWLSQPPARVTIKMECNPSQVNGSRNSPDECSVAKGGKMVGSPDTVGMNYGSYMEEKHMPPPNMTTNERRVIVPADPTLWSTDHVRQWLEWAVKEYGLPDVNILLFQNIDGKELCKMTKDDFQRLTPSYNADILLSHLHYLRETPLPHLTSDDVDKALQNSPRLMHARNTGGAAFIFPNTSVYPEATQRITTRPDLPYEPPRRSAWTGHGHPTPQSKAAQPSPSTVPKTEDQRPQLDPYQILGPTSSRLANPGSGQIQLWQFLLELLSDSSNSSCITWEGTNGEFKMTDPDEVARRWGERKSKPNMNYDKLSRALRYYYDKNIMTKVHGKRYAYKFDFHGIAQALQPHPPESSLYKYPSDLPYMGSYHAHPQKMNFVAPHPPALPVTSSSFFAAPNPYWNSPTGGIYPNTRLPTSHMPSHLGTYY
# Summary of the method: as §1
# ELF1 = ELF1 (Homo sapiens, UniProt P32519 1-619); conditions: protein: recombinant; tags: N-terminal GST; dsDNA, one strand shown
# Summary of the method: as §1
# EHF = molecular target: T5, EHF (Homo sapiens, UniProt Q9NZC4 1-300); conditions: protein: recombinant; tags: N-terminal GST; dsDNA, one strand shown
# T5 sequence: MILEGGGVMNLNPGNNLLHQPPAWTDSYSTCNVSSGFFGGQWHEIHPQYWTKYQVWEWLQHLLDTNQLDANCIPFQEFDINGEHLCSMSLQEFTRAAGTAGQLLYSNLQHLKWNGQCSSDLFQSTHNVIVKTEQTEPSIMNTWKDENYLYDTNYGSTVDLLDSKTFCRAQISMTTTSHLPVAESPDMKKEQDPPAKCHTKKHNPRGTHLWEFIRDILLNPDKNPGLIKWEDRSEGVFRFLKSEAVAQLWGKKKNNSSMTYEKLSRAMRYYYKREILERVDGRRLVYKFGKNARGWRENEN
# Summary of the method: as §1
# SPI1 = SPI1 (Homo sapiens, UniProt P17947 1-270); conditions: protein: recombinant; tags: N-terminal GST; dsDNA, one strand shown
# Summary of the method: as §1
# SPIB = SPIB (Homo sapiens, UniProt Q01892 1-262); conditions: protein: recombinant; tags: N-terminal GST; dsDNA, one strand shown
# Summary of the method: as §1
# ELK3 = molecular target: T6, ELK3 (Homo sapiens, UniProt P41970 1-407); conditions: protein: recombinant; tags: N-terminal GST; dsDNA, one strand shown
# T6 sequence: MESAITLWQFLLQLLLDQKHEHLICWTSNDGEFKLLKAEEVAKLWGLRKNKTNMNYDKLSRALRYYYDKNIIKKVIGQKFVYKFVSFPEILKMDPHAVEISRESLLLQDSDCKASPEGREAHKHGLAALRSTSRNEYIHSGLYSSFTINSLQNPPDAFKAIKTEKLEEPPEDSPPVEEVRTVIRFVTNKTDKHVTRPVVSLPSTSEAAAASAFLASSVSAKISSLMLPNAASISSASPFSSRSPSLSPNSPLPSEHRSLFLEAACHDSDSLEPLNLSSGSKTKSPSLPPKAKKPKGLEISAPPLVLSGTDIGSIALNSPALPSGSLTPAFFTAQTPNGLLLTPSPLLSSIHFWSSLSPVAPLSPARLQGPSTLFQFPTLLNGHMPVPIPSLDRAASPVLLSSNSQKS
# Summary of the method: as §1
# FEV = molecular target: T7, FEV (Homo sapiens, UniProt Q99581 1-238); conditions: protein: recombinant; tags: N-terminal GST; dsDNA, one strand shown
# T7 sequence: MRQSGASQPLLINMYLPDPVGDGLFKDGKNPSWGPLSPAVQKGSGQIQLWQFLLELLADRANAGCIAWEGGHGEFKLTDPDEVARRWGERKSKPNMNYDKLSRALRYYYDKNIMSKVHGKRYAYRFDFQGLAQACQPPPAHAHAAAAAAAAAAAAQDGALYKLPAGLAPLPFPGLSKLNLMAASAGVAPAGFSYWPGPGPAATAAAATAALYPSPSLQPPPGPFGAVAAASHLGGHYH
# Summary of the method: as §1
# ETV5 = ETV5 (Homo sapiens, UniProt P41161 1-510); conditions: protein: recombinant; tags: N-terminal GST; dsDNA, one strand shown
# Summary of the method: as §1
# HSF1 = HSF1 (Homo sapiens, UniProt Q00613 1-529); conditions: protein: recombinant; tags: N-terminal GST; chain copies: 3; dsDNA, one strand shown
# Summary of the method: as §1
# SPIC = molecular target: T8, SPIC (Homo sapiens, UniProt Q8N5J4 1-248); conditions: protein: recombinant; tags: N-terminal GST; dsDNA, one strand shown
# T8 sequence: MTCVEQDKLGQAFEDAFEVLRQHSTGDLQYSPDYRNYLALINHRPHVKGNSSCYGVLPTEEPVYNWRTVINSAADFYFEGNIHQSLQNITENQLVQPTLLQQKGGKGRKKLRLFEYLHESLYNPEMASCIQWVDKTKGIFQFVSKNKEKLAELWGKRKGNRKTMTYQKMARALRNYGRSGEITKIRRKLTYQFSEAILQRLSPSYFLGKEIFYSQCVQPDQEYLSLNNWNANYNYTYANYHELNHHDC
# Summary of the method: as §1
# ELF4 = ELF4 (Homo sapiens, UniProt Q99607 1-663); conditions: protein: recombinant; tags: N-terminal GST; dsDNA, one strand shown
# Summary of the method: as §1
# ELK4 = molecular target: T9, ELK4 (Homo sapiens, UniProt P28324-2 1-405); conditions: protein: recombinant; tags: N-terminal GST; dsDNA, one strand shown
# T9 sequence: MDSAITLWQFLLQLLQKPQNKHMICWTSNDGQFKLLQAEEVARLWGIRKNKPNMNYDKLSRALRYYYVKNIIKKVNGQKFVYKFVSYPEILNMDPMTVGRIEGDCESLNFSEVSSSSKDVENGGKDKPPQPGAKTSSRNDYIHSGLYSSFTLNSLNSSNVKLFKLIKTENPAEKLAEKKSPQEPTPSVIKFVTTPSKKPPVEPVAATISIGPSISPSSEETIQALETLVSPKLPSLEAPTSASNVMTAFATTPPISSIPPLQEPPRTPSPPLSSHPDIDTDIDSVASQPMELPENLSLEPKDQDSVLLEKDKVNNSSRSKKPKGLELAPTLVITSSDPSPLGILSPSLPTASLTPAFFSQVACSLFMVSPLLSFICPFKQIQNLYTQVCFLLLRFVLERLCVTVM
# Summary of the method: as §1
# ETV2 = molecular target: T10, ETV2 (Homo sapiens, UniProt O00321 1-342); conditions: protein: recombinant; tags: N-terminal GST; dsDNA, one strand shown
# T10 sequence: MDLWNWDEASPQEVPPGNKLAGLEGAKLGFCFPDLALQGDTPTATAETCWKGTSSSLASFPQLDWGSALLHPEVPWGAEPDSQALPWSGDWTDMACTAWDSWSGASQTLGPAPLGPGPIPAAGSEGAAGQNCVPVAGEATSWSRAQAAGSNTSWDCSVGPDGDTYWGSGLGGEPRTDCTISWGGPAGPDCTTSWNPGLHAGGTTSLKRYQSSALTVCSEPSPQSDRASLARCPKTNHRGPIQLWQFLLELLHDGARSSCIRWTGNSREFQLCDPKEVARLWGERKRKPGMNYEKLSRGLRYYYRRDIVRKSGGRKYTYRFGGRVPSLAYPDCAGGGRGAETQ
# Summary of the method: as §1
# ELF3 = molecular target: T11, ELF3 (Homo sapiens, UniProt P78545 1-371); conditions: protein: recombinant; tags: N-terminal GST; dsDNA, one strand shown
# T11 sequence: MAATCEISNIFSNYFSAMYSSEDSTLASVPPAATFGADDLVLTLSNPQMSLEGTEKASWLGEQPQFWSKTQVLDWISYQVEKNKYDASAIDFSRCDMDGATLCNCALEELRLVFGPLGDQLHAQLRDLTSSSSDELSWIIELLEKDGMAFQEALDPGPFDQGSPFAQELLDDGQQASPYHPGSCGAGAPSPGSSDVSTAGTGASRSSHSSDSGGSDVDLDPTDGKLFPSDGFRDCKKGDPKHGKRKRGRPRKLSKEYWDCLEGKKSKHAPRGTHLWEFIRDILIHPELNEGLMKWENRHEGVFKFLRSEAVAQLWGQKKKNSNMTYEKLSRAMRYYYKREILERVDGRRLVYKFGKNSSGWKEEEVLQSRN
# Summary of the method: as §1
# CRX = CRX (Homo sapiens, UniProt O43186 1-299); conditions: protein: recombinant; tags: N-terminal GST; dsDNA, one strand shown
# Summary of the method: as §1
# ETV1 = ETV1 (Homo sapiens, UniProt P50549 1-477); conditions: protein: recombinant; tags: N-terminal GST; dsDNA, one strand shown
# Summary of the method: as §1
# Sequence of CRX (O43186 whole entry): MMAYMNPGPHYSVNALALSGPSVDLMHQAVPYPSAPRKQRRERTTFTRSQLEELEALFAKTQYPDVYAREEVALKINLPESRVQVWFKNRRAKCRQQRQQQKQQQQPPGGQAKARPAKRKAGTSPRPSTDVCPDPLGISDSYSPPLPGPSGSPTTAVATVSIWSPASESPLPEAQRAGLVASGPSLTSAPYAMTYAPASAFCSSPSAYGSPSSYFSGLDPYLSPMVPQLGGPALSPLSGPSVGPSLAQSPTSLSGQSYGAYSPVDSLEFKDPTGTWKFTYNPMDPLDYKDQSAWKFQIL
# Sequence of ETV1 (P50549 whole entry): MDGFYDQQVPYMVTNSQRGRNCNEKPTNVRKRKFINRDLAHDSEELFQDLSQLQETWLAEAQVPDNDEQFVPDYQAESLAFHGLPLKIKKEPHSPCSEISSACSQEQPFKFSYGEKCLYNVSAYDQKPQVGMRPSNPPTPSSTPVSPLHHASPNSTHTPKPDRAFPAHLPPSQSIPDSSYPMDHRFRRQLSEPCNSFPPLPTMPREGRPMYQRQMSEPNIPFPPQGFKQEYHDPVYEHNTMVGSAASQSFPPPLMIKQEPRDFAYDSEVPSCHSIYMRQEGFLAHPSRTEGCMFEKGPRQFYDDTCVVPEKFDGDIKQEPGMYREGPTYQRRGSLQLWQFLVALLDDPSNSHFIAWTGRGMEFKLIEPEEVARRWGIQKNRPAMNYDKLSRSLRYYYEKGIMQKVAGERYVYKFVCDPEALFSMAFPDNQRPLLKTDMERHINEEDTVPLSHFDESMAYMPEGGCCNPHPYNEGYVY
# Sequence of HSF1 (Q00613 whole entry): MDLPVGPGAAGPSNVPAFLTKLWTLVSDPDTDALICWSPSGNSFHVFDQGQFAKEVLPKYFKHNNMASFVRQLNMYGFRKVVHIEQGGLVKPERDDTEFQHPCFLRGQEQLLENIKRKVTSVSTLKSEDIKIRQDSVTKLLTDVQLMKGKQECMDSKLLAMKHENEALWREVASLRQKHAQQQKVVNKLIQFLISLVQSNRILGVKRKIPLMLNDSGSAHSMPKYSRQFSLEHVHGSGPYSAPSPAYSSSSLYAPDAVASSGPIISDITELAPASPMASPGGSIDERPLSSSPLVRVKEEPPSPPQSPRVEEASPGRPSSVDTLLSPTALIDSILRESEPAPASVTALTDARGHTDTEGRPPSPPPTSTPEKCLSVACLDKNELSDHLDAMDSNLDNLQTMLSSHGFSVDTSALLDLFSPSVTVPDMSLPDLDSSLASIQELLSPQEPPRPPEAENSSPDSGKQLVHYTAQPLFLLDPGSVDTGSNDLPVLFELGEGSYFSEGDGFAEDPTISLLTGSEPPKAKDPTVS
# Sequence of ETV5 (P41161 whole entry): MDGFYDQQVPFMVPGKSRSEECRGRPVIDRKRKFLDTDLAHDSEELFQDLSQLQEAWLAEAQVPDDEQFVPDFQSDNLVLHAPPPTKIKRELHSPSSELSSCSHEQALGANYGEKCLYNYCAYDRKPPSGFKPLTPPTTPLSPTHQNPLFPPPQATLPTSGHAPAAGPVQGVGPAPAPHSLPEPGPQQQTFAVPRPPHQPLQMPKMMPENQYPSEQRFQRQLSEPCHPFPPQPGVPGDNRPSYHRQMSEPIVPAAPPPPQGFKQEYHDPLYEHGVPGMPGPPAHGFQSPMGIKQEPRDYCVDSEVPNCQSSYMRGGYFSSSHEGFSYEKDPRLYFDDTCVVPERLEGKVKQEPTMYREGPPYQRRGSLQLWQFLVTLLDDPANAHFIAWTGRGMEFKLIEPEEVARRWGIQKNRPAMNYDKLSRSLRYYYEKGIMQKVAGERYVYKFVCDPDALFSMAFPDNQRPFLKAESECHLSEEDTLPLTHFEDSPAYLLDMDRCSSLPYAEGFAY
# Sequence of ELF1 (P32519 whole entry): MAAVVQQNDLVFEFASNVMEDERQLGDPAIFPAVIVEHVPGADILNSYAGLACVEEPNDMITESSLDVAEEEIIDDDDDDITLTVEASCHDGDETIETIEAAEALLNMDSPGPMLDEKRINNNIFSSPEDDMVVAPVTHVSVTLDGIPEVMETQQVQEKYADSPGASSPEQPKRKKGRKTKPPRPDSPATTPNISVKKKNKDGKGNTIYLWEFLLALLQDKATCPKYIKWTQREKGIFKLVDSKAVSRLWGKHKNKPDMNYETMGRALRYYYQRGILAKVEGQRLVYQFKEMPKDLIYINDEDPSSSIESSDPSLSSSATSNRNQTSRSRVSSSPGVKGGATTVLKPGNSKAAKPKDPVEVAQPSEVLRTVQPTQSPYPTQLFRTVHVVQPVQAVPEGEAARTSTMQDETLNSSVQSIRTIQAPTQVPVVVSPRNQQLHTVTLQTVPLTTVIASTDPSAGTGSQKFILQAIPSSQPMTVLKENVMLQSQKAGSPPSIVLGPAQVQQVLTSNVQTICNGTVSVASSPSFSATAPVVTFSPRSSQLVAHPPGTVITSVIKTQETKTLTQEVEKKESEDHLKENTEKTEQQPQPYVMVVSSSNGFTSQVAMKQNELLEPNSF
# Sequence of SPIB (Q01892 whole entry): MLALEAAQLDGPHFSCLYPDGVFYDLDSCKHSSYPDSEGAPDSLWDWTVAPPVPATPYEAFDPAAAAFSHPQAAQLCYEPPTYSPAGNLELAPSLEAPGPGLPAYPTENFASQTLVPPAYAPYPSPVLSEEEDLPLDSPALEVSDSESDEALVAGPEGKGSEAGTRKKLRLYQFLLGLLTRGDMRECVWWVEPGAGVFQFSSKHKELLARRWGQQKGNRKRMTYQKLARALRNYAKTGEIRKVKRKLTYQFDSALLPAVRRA
# Sequence of ELF4 (Q99607 whole entry): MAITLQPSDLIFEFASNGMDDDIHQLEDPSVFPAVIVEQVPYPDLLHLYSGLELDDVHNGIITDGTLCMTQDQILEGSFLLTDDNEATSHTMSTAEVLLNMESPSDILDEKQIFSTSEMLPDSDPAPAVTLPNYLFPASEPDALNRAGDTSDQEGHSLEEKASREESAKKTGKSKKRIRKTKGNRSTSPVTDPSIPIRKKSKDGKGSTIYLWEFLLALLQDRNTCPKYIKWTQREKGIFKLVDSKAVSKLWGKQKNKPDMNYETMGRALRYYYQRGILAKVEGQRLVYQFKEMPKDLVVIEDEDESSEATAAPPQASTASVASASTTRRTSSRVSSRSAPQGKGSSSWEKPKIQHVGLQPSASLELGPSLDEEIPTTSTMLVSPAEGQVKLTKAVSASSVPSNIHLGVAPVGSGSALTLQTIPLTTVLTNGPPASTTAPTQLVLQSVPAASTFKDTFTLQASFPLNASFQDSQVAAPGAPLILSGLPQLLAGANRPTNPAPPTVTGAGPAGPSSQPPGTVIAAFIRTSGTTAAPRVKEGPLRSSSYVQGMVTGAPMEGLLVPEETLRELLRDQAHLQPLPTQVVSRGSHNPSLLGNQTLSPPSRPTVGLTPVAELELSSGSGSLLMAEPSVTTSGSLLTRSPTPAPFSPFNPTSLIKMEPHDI
sequence,measurement,setting,value
AATGAT,binding signal,FLI1,"1.08 fold enrichment (6-mer frequency, TF over GST control)"
same,binding signal,ELK1,"1.22 fold enrichment (6-mer frequency, TF over GST control)"
same,binding signal,GABPA,"1.15 fold enrichment (6-mer frequency, TF over GST control)"
same,binding signal,ERG,"1.14 fold enrichment (6-mer frequency, TF over GST control)"
same,binding signal,ELF1,"1.19 fold enrichment (6-mer frequency, TF over GST control)"
same,binding signal,EHF,"1.2 fold enrichment (6-mer frequency, TF over GST control)"
same,binding signal,SPI1,"1.16 fold enrichment (6-mer frequency, TF over GST control)"
same,binding signal,SPIB,"1.12 fold enrichment (6-mer frequency, TF over GST control)"
same,binding signal,ELK3,"1.19 fold enrichment (6-mer frequency, TF over GST control)"
same,binding signal,FEV,"1.18 fold enrichment (6-mer frequency, TF over GST control)"
same,binding signal,ETV5,"1.14 fold enrichment (6-mer frequency, TF over GST control)"
same,binding signal,HSF1,"1.25 fold enrichment (6-mer frequency, TF over GST control)"
same,binding signal,SPIC,"1.1 fold enrichment (6-mer frequency, TF over GST control)"
same,binding signal,ELF4,"1.17 fold enrichment (6-mer frequency, TF over GST control)"
same,binding signal,ELK4,"1.25 fold enrichment (6-mer frequency, TF over GST control)"
same,binding signal,ETV2,"1.21 fold enrichment (6-mer frequency, TF over GST control)"
same,binding signal,ELF3,"1.17 fold enrichment (6-mer frequency, TF over GST control)"
same,binding signal,CRX,"1.37 fold enrichment (6-mer frequency, TF over GST control)"
same,binding signal,ETV1,"1.07 fold enrichment (6-mer frequency, TF over GST control)"
